The values that follow come from PubChem BioAssay (NCATS).

Records with an inconclusive call do not appear. A number with no mark means an inactive call. The source made the active and inactive calls. The call rests on the fitted dose curve; in most records, active means well fitted activation curve with a large enough effect in the signal ratio; inconclusive means small, poorly fitted or top-dose-only effect, or effect the other way, or a change in a side signal; inactive means flat fitted curve, though single readings scatter; the % refers to the signal ratio.

This test is described as follows: qHTS assay for small molecule agonists of the antioxidant response element (ARE) signaling pathway (AID 651741). Further: % of control where 0% means no effect. The note with it: HepG2 ARE-bla reporter, beta-lactamase FRET ratio, 16 h; series mostly up to 96 µM; activation: at the top concentration. An outline of the steps: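 Compounds in DMSO are pinned onto HepG2 ARE-bla cells (2,000/well) that were preincubated 5 h; plates stay 16 h at 37 C, then beta-lactamase activity is detected with LiveBLAzer B/G substrate by fluorescence.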
Regarding `Cc1cnc[nH]1`, the “activation” value was -0.122%.

For the molecule `CN(C)N=O`, the “activation” value was -0.191%.

With `COc1c(C(C)(C)C)cc([N+](=O)[O-])c(C)c1[N+](=O)[O-]`, the “activation” value is 3.54%.

Turning to `C=C(Cl)CCl`, the “activation” value is 1.2%.

Take `CC(C)(Cl)[N+](=O)[O-]`: the “activation” value is 6.14%.

Take `Cl/C=C/Cl`: the “activation” value is -1.64%.

In the case of `CCCCOCC1CO1` (centres undefined), the “activation” value was -1.33%.

In the case of `O=C(O)c1cccc(Cl)c1`, the “activation” value was 9.55%.

`C1CC2OC2CC1C1CO1` (centres undefined): the Potency result was “inactive”.

For the molecule `ClCCOCCCl`, the “activation” value was -1.15%.

Regarding `CCNCC`, the “activation” value was 7.98%.

With `c1ccc2c(c1)CCNC2`, the “activation” value was 2.7%.

Regarding `CCBr`, the “activation” value was -3.17%.

Turning to `N#CCCC#N`, the “activation” value is -1.82%.

With `C=CC(=O)OCCN(C)C`, the “activation” value is 0.552%.

Consider `CC(C)(C)C(O)(CCc1ccc(Cl)cc1)Cn1cncn1` (centres undefined), for which the “activation” value is 3.16%.

As to `N#CCCCCC#N`, the “activation” value was -3.08%.

Take `CN=C=O`: the “activation” value is -1.69%.

For `c1ccc(C2CO2)cc1` (centres undefined), the “activation” value is -1.53%.

For `COc1ccc(C=O)cc1`, the “activation” value is 2.93%.

Regarding `CC(=O)[O-].CC(=O)[O-].CC(=O)[O-].[Cr+3]`, the “activation” value was -1.74%.

With `CC(=O)CCC(C)=O`, the “activation” value is -2.76%.

`C=CC(=O)OCC(CC)CCCC` (centres undefined): the Potency entry is “inactive”.

Consider `CC(C#N)CCC#N` (centres undefined), for which the “activation” value is 4.46%.
